Experimental data reported in the supplement of paper PMC8728848.
Shown is part of a subset that was picked to be rich in the strongest signals.

Experiments:
Assay in all cases: glycan array binding signal (z-score within array); higher = stronger binding
Conditions in all cases: glycan notation: IUPAC condensed, linker removed
[1] = target: Fuc(a1-2)Gal(b1-3)GalNAc(b1-3)Gal(a1-4)Gal(b1-4)Glc
Method in brief: (§1)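 The Consortium for Functional Glycomics database supplied 3228 glycan arrays, of which those lacking an available protein sequence were dropped. The binding signal, a within-array Z-score, was averaged across arrays of the same protein sequence and across linkers. Negative scores can be read as non-binding.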

[2] = target: Fuc(a1-2)Gal(b1-3)GlcNAc6S
Method in brief: as §1

[3] = target: Fuc(a1-2)Gal(b1-3)[Fuc(a1-4)]GlcNAc
Method in brief: as §1

[4] = target: Fuc(a1-2)Gal(b1-3)[Fuc(a1-4)]GlcNAc(b1-3)[Gal(b1-4)GlcNAc(b1-6)]Gal(b1-4)Glc
Method in brief: as §1

[5] = target: Fuc(a1-2)Gal(b1-4)GlcNAc(b1-2)Man(a1-3)[Fuc(a1-2)Gal(b1-4)GlcNAc(b1-2)Man(a1-6)]Man(b1-4)GlcNAc(b1-4)GlcNAc
Method in brief: as §1

[6] = target: Fuc(a1-2)Gal(b1-4)[Fuc(a1-3)]GlcNAc(b1-3)GalNAc
Method in brief: as §1

[7] = target: Fuc(a1-2)Gal3S(b1-4)GlcNAc
Method in brief: as §1

[8] = target: Fuc(a1-2)[Gal(a1-3)]Gal(b1-3)GalNAc(b1-3)Gal(a1-4)Gal(b1-4)Glc
Method in brief: as §1

[9] = target: Fuc(a1-2)[Gal(a1-3)]Gal(b1-4)GlcNAc(b1-2)Man(a1-3)[Fuc(a1-2)[Gal(a1-3)]Gal(b1-4)GlcNAc(b1-2)Man(a1-6)]Man(b1-4)GlcNAc(b1-4)GlcNAc
Method in brief: as §1

[10] = target: Fuc(a1-2)[GalNAc(a1-3)]Gal(b1-4)GlcNAc(b1-2)Man(a1-3)[Fuc(a1-2)[GalNAc(a1-3)]Gal(b1-4)GlcNAc(b1-2)Man(a1-6)]Man(b1-4)GlcNAc(b1-4)GlcNAc
Method in brief: as §1

[11] = target: Fuc(a1-3)[Gal(b1-4)]GlcNAc(b1-6)GalNAc
Method in brief: as §1

[12] = target: Gal(a1-3)Gal(b1-4)GlcNAc(b1-2)Man(a1-3)[Gal(a1-3)Gal(b1-4)GlcNAc(b1-2)Man(a1-6)]Man(b1-4)GlcNAc(b1-4)GlcNAc
Method in brief: as §1

[13] = target: Gal(a1-3)[Gal(a1-4)]Gal(b1-4)GlcNAc
Method in brief: as §1

[14] = target: Gal(a1-4)Gal(b1-3)GlcNAc(b1-2)Man(a1-3)[Gal(a1-4)Gal(b1-3)GlcNAc(b1-2)Man(a1-6)]Man(b1-4)GlcNAc(b1-4)GlcNAc
Method in brief: as §1

Gal(b1-4)Gal = target: Gal(b1-4)Gal
Method in brief: as §1

[15] = target: Gal(b1-4)GlcNAc(b1-2)[Gal(b1-4)GlcNAc(b1-4)]Man(a1-3)[GlcNAc(b1-4)][Gal(b1-4)GlcNAc(b1-2)Man(a1-6)]Man(b1-4)GlcNAc(b1-4)GlcNAc
Method in brief: as §1

[16] = target: Gal(b1-4)GlcNAc(b1-3)Gal(b1-3)GalNAc
Method in brief: as §1

[17] = target: Gal(b1-4)GlcNAc(b1-3)Gal(b1-4)Glc
Method in brief: as §1

[18] = target: Gal(b1-4)GlcNAc(b1-3)Gal(b1-4)GlcNAc(b1-2)Man(a1-3)[Gal(b1-4)GlcNAc(b1-3)Gal(b1-4)GlcNAc(b1-2)Man(a1-6)]Man(b1-4)GlcNAc(b1-4)[Fuc(a1-6)]GlcNAc
Method in brief: as §1

[19] = target: Gal(b1-4)GlcNAc(b1-3)Gal(b1-4)GlcNAc(b1-3)Gal(b1-4)GlcNAc(b1-2)Man(a1-3)[Gal(b1-4)GlcNAc(b1-3)Gal(b1-4)GlcNAc(b1-3)Gal(b1-4)GlcNAc(b1-2)Man(a1-6)]Man(b1-4)GlcNAc(b1-4)GlcNAc
Method in brief: as §1

[20] = target: Gal(b1-4)GlcNAc(b1-3)Gal(b1-4)GlcNAc(b1-3)Gal(b1-4)GlcNAc(b1-3)Gal(b1-4)GlcNAc(b1-3)Gal(b1-4)GlcNAc(b1-2)[Gal(b1-4)GlcNAc(b1-3)Gal(b1-4)GlcNAc(b1-3)Gal(b1-4)GlcNAc(b1-3)Gal(b1-4)GlcNAc(b1-3)Gal(b1-4)GlcNAc(b1-6)]Man(a1-6)[Gal(b1-4)GlcNAc(b1-3)Gal(b1-4)GlcNAc(b1-3)Gal(b1-4)GlcNAc(b1-3)Gal(b1-4)GlcNAc(b1-3)Gal(b1-4)GlcNAc(b1-2)Man(a1-3)]Man(b1-4)GlcNAc(b1-4)[Fuc(a1-6)]GlcNAc
Method in brief: as §1

[21] = target: Gal(b1-4)GlcNAc(b1-3)GalNAc
Method in brief: as §1

[22] = target: Gal(b1-4)GlcNAc(b1-6)[Gal(b1-3)]GalNAc
Method in brief: as §1

Gal4S6S(b1-4)GlcNAc = target: Gal4S6S(b1-4)GlcNAc
Method in brief: as §1

GalNAc(a1-3)Gal = target: GalNAc(a1-3)Gal
Method in brief: as §1

GlcNAc(b1-3)Fuc = target: GlcNAc(b1-3)Fuc
Method in brief: as §1

[23] = target: GlcNAc(b1-3)Gal(b1-4)GlcNAc(b1-3)Gal(b1-4)GlcNAc
Method in brief: as §1

[24] = target: GlcNAc(b1-3)[GlcNAc(b1-4)][GlcNAc(b1-6)]GlcNAc
Method in brief: as §1

[25] = target: GlcNAc(b1-4)Gal(b1-4)GlcNAc
Method in brief: as §1

GlcNAc(b1-4)GlcNAc = target: GlcNAc(b1-4)GlcNAc
Method in brief: as §1

[26] = target: GlcNAc(b1-4)GlcNAc(b1-4)GlcNAc
Method in brief: as §1

Kdn(a2-3)Gal(b1-4)GlcNAc = target: Kdn(a2-3)Gal(b1-4)GlcNAc
Method in brief: as §1

[27] = target: Man(a1-3)[Man(a1-6)]Man(b1-4)GlcNAc(b1-4)GlcNAc
Method in brief: as §1

MurNAc(b1-4)GlcNAc = target: MurNAc(b1-4)GlcNAc
Method in brief: as §1

[28] = target: Neu5Ac(a2-3)Gal(b1-3)GalNAc
Method in brief: as §1

[29] = target: Neu5Ac(a2-3)Gal(b1-3)GlcNAc(b1-2)Man
Method in brief: as §1

[30] = target: Neu5Ac(a2-3)Gal(b1-3)GlcNAc(b1-2)Man(a1-3)[GlcNAc(b1-4)][Neu5Ac(a2-3)Gal(b1-3)GlcNAc(b1-2)Man(a1-6)]Man(b1-4)GlcNAc(b1-4)GlcNAc
Method in brief: as §1

[31] = target: Neu5Ac(a2-3)Gal(b1-3)[Fuc(a1-4)]GlcNAc
Method in brief: as §1

[32] = target: Neu5Ac(a2-3)Gal(b1-3)[Fuc(a1-4)]GlcNAc(b1-3)Gal(b1-4)[Fuc(a1-3)]GlcNAc
Method in brief: as §1

[33] = target: Neu5Ac(a2-3)Gal(b1-3)[GlcNAc(b1-6)]GalNAc
Method in brief: as §1

[34] = target: Neu5Ac(a2-3)Gal(b1-4)GlcNAc(b1-2)Man
Method in brief: as §1

[35] = target: Neu5Ac(a2-3)Gal(b1-4)GlcNAc(b1-3)Gal
Method in brief: as §1

[36] = target: Neu5Ac(a2-3)Gal(b1-4)GlcNAc(b1-3)Gal(b1-4)GlcNAc
Method in brief: as §1

[37] = target: Neu5Ac(a2-3)Gal(b1-4)[Fuc(a1-3)]GlcNAc(b1-6)[Gal(b1-3)]GalNAc
Method in brief: as §1

[38] = target: Neu5Ac(a2-6)Gal(b1-4)GlcNAc(b1-2)Man(a1-3)[Gal(b1-4)GlcNAc(b1-2)Man(a1-6)]Man(b1-4)GlcNAc(b1-4)GlcNAc
Method in brief: as §1

[39] = target: Neu5Ac(a2-6)Gal(b1-4)GlcNAc(b1-2)Man(a1-3)[GlcNAc(b1-2)Man(a1-6)]Man(b1-4)GlcNAc(b1-4)GlcNAc
Method in brief: as §1

[40] = target: Neu5Ac(a2-6)Gal(b1-4)GlcNAc(b1-2)Man(a1-3)[Neu5Ac(a2-6)Gal(b1-4)GlcNAc(b1-2)Man(a1-6)]Man(b1-4)GlcNAc(b1-4)GlcNAc
Method in brief: as §1

[41] = target: Neu5Ac(a2-6)Gal(b1-4)GlcNAc(b1-3)Gal(b1-4)GlcNAc(b1-2)Man(a1-3)[Neu5Ac(a2-6)Gal(b1-4)GlcNAc(b1-3)Gal(b1-4)GlcNAc(b1-2)Man(a1-6)]GalNAc
Method in brief: as §1

[42] = target: Neu5Ac(b2-6)Gal(b1-4)GlcNAc
Method in brief: as §1

[43] = target: Neu5Gc(a2-6)Gal(b1-4)GlcNAc
Method in brief: as §1

[44] = target: Neu5Gc(a2-8)Neu5Gc(a2-3)Gal(b1-4)GlcNAc
Method in brief: as §1

B1: LecRKVI.2 (protein)
chain: RTTTNFAFRGFNGNQSKIRIEGAAMIKPDGLLRLTDRKSNVTGTAFYHKPVRLLNRNSTNVTIRSFSTSFVFVIIPSSSSNKGFGFTFTLSPTPYRLNAGSAQYLGVFNKENNGDPRNHVFAVEFDTVQGSRDDNTDRIGNDIGLNYNSRTSDLQEPVVYYNNDDHNKKEDFQLESGNPIQALLEYDGATQMLNVTVYPARLGFKPTKPLISQHVPKLLEIVQEEMYVGFTASTGKGQSSAHYVMGWSFSSGGERPIADVLILSELPPPPPNKAKKEGLNS
glycan array binding signal (z-score) [1]: -0.133 | glycan array binding signal (z-score) [2]: -0.436 | glycan array binding signal (z-score) [3]: -0.312 | glycan array binding signal (z-score) [4]: -0.205 | glycan array binding signal (z-score) [5]: 3.27 | glycan array binding signal (z-score) [6]: 4.76 | glycan array binding signal (z-score) [7]: -0.468 | glycan array binding signal (z-score) [8]: -0.403 | glycan array binding signal (z-score) [9]: 0.276 | glycan array binding signal (z-score) [10]: 4.57 | glycan array binding signal (z-score) [11]: 3.86 | glycan array binding signal (z-score) [12]: 3.09 | glycan array binding signal (z-score) [13]: -0.211 | glycan array binding signal (z-score) [14]: 5.85 | glycan array binding signal (z-score) (Gal(b1-4)Gal): -0.396 | glycan array binding signal (z-score) [15]: -0.319 | glycan array binding signal (z-score) [16]: -0.047 | glycan array binding signal (z-score) [17]: -0.296 | glycan array binding signal (z-score) [18]: 3.44 | glycan array binding signal (z-score) [19]: 6.91 | glycan array binding signal (z-score) [20]: 0.566 | glycan array binding signal (z-score) [21]: -0.373 | glycan array binding signal (z-score) [22]: 1.83 | glycan array binding signal (z-score) (Gal4S6S(b1-4)GlcNAc): -0.352 | glycan array binding signal (z-score) (GalNAc(a1-3)Gal): 3.89 | glycan array binding signal (z-score) (GlcNAc(b1-3)Fuc): -0.233 | glycan array binding signal (z-score) [23]: -0.415 | glycan array binding signal (z-score) [24]: -0.429 | glycan array binding signal (z-score) [25]: -0.256 | glycan array binding signal (z-score) (GlcNAc(b1-4)GlcNAc): -0.232 | glycan array binding signal (z-score) [26]: -0.408 | glycan array binding signal (z-score) (Kdn(a2-3)Gal(b1-4)GlcNAc): -0.49 | glycan array binding signal (z-score) [27]: -0.376 | glycan array binding signal (z-score) (MurNAc(b1-4)GlcNAc): -0.279 | glycan array binding signal (z-score) [28]: -0.423 | glycan array binding signal (z-score) [29]: -0.335 | glycan array binding signal (z-score) [30]: -0.407 | glycan array binding signal (z-score) [31]: -0.318 | glycan array binding signal (z-score) [32]: -0.388 | glycan array binding signal (z-score) [33]: -0.402 | glycan array binding signal (z-score) [34]: -0.25 | glycan array binding signal (z-score) [35]: -0.323 | glycan array binding signal (z-score) [36]: -0.162 | glycan array binding signal (z-score) [37]: 3.09 | glycan array binding signal (z-score) [38]: 0.37 | glycan array binding signal (z-score) [39]: -0.274 | glycan array binding signal (z-score) [40]: 0.07 | glycan array binding signal (z-score) [41]: 3.81 | glycan array binding signal (z-score) [42]: -0.393 | glycan array binding signal (z-score) [43]: -0.356 | glycan array binding signal (z-score) [44]: -0.395
